Screens as filed in PubChem BioAssay.
Rows were chosen to be rich in hits. Some 3.6% of all compounds tested hit in one or more screens of this group.
GDH-TPI counter = inhibits GDH-TPI coupling enzymes, artifact for Mtb FBA screen | GDH-TPI coupled enzyme counterscreen, NADH absorbance | inhibition, % at 4.8 µM | hit rate 1.2% among 360,000; in the data active = inhibition above about 30%;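 also: 0% = DMSO wells and 100% = wells lacking the enzyme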
Mtb hypoxia inh = inhibitors of hypoxia-regulated fluorescent reporter in Mycobacterium tuberculosis; hit rate 0.1% among 300,000; fluorescence inhibition, % (concentration not given with the values); M. tuberculosis hypoxia-regulated fluorescent reporter, fluorescence; AID 1159583; in the data active = fluorescence inhibition mostly above about 23%, no sharp cut-off; inactive = mostly below about 17%
Mtb bLac sens = beta-lactam sensitization of Mtb H37Rv; M. tuberculosis H37Rv growth with meropenem, percent inhibition; inhibition, % at 25 µM; hit rate 0.27% among 330,000; call rule not given here;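 also: growth measured after seven days incubation then overnight dye step; 0% = bacteria only wells and 100% = bacteria with antibiotic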
DUSP3 inh = inhibitors of human VHR1 phosphatase (DUSP3). recombinant VHR phosphatase, pNPP absorbance. P51452. AID 1654. inhibition, % at 13.3 µM. hit rate 0.52% among 290,000; in the data active = inhibition above about 50%
FBA Mtb inh = inhibits M. tuberculosis FBA enzyme. P9WQA3. purified M. tuberculosis FBA, fluorescence read-out. inhibition, % at 1 µM. hit rate 2.3% among 360,000. AID 588726; in the data active = inhibition above about 27%;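 also: 0% = vehicle and 100% = reference inhibitor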
Target sequence (P9WQA3 whole entry, looked up): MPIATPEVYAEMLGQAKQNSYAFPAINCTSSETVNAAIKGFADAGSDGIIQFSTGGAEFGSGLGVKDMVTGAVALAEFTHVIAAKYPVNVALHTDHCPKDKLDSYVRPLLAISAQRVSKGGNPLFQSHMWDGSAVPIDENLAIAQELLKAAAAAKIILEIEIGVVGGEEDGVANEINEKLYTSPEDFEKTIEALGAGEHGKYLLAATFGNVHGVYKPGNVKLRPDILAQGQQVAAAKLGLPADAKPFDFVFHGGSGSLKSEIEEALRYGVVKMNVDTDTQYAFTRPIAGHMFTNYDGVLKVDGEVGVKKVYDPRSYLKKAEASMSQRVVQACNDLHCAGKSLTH
Active calls of the source: *; x = no result given; + = active, no number.

SMILES	GDH-TPI counter	Mtb hypoxia inh	Mtb bLac sens	DUSP3 inh	FBA Mtb inh
COc1ccccc1NC(=S)N1CCN(CC=Cc2ccccc2)CC1	x	-3.4	x	x	x
C=CCN1C(=O)C(CC(=O)O)S/C1=N/N=C/c1ccc(N(CC)CC)cc1 (configuration not stated)	34.5*	x	5.8	x	23.1
CCN1CC2C3C(=O)N(C)C(=O)C3[C@](Cc3ccccc3)(C1=O)N2C(=O)c1ccc(Cl)c(Cl)c1 (some centres not stated)	x	-2.6	x	x	x
CCN(/N=C/c1ccc(Cl)cc1)c1cc(=O)n(C)c(=O)[nH]1	50.6*	x	-2.2	-12.5	-0.3
CCCCOc1ccc(/C=N/NC(=S)Nc2cc(C)ccc2C)cc1	40.2*	x	4.8	6.3	2.4
CCOCCC(=O)Nc1ccc2c(c1)c(=O)n(C)n2Cc1cccc(C(F)(F)F)c1	9.8	x	x	x	176.9*
COc1ccccc1-c1nc(C#N)c(NCc2ccc(F)cc2)o1	14.2	5.1	22.1	4.0	112.7*
Cc1ccc(-c2nc3ccc(Cl)cn3c2Cc2cccc(F)c2)cc1	x	x	x	x	6.2
N#CC(=Cc1ccncc1)c1nc2ccccc2[nH]1	x	6.6	x	x	x
CC(=O)Nc1ccc2c(COC(=O)[C@@H](NS(=O)(=O)c3ccc(C)cc3)C(C)C)cc(=O)oc2c1	22.8	-1.7	-5.6	x	+
CC[n+]1c(/C=C/N(C)c2ccccc2)oc2ccc(Cl)cc21	45.7*	x	-5.6	32.8	-4.9
Cc1ccc2nc3c(cc(C(=O)NCc4ccccc4)c(=N)n3CCCn3ccnc3)c(=O)n2c1	10.8	12.2	x	x	131.0*
O=C(Nc1ccc(F)cc1)Nc1nnc(-c2ccncc2)s1	35.0*	11.5	-2.6	13.0	1.3
O=C(NCCN1CCOCC1)c1cc(-c2ccc(F)cc2)nc2ccccc12	12.7	6.3	-4.7	x	9.7
C/C(C=NNc1nc(N2CCOCC2)nc(N2CCOCC2)n1)=C/c1ccccc1	x	-5.0	x	x	x
CCCCn1c(=O)c2ccccc2c2ccccc2c1=O	-1.2	-2.3	2.0	-11.0	-0.8
C[n+]1ccc(-c2ccccc2)c2ccccc21	14.8	7.0	-1.0	x	142.7*
CCN(CC)CCCN(Cc1cc2cc3c(cc2[nH]c1=O)OCO3)C(=S)NCc1ccco1	11.7	6.2	2.3	1.9	23.7
CCOC(=O)c1c(-n2c(C)cc(C=C3C(=O)NC(=S)NC3=O)c2C)sc2c1CCCC2	32.3*	-2.3	2.4	-3.7	3.0
CCc1cc(=O)oc2c(CN3CCCC3)c(O)c(Cl)cc12	25.9	6.9	-11.7	2.9	+
CC(C)(C)OC(=O)NCCCCC(NC(=O)c1nc[nH]c1C(=O)NCc1ccccc1)C(=O)OC(C)(C)C (configuration not stated)	x	2.8	x	x	x
C=CCNc1oc(-c2ccc(OC)cc2)nc1C#N	7.9	4.8	7.2	-0.6	127.3*
Fc1ccc(C=NN2CCN(Cc3ccccc3)CC2)cc1	x	7.3	x	x	x
CC1CN=C2N1CC(Cc1ccc(O)cc1)N2CCNC(=O)CCC1CCCCC1 (configuration not stated)	x	6.2	x	x	x
COc1ccc(/C=C/C(=O)N2CCN(c3ccccn3)CC2)cc1	12.0	-1.6	4.7	20.2	-0.5
SMILES	GDH-TPI counter	Mtb hypoxia inh	Mtb bLac sens	DUSP3 inh	FBA Mtb inh
Fc1cccc(C=NNC(=S)Nc2ccccc2Cl)c1	x	0.7	x	x	x
COc1cc2oc3ccc(C#Cc4ccc(N)cc4)cc3c(=O)c2cc1OC	23.5	15.5	1.1	x	8.0
COc1ccc(N2CCN(c3ncnc4c3[nH]c3ccccc34)CC2)cc1	2.8	6.5	-8.0	7.2	-0.1
COc1cc(C=NNC(=O)c2cc(-c3ccccc3Cl)nc3ccccc23)cc(OC)c1O	x	2.8	x	x	x
CCn1c2ccccc2c2cc(/C=N/NC(=O)c3ccccc3C)ccc21	34.9*	x	0.0	10.2	4.8
CN(C)CC(C)(C)CNC(=O)C1CCN(CCCc2ccccc2)CC1	-1.5	-0.6	-3.7	55.0*	0.3
CC(=O)c1cnc(N(C)C)s1	38.5*	x	8.7	-9.2	2.6
O=Cc1cn(CCC(=O)O)nc1-c1cccc(Br)c1	-4.1	7.5	-2.6	26.4	1.6
COc1ccccc1/C=C/c1nc(C#N)c(N(C)C)o1	8.9	-3.6	1.9	9.2	+
